Assay [1] can be described thus: qHTS assay to identify small molecule antagonists of the sonic hedgehog signaling (Shh) pathway (AID 1259369). Further: nearly all actives have a fitted effect of over 45% in size. Further: potency means the concentration at half of the fitted maximal effect. The gist of the method:
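For antagonist detection, the reporter line received test compounds together with conditioned medium, incubated 24hr at 37 C, 5% CO2, then luminescence was recorded following 30min room-temperature luciferase reagent incubation.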
Background: qHTS replaces the single test concentration by a dilution series.

Assay [2] has as its target Estrogen receptor beta (Homo sapiens) (UniProt Q92731). Nature of the assay: qHTS assay to identify small molecule agonists of the estrogen receptor beta (ER-beta) signaling pathway (AID 1259377; active means well fitted activation curve with a large enough effect in the signal ratio in the repeat runs, not every such curve was filed as active; the % refers to the signal ratio). A digest of the protocol:
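Ratiometric beta-lactamase FRET read-out came after 2 h substrate loading at room temperature. It followed 16 h compound treatment at 37C of GripTite HEK293T cells carrying a UAS-bla reporter, plated in 2% charcoal-stripped FBS medium.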

Assay [3] shares this target. The experiment in a line: qHTS assay to identify small molecule antagonists of the estrogen receptor beta (ER-beta) signaling pathway (AID 1259378; active means well fitted inhibition curve with a large enough effect in the signal ratio in the repeat runs, not every such curve was filed as active; the % refers to the signal ratio). A digest of the protocol: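 ER-beta-UAS-bla HEK293T cells in 2% charcoal-stripped FBS medium treated with compound plus 1nM final 17-beta-estradiol for 16 hr at 37C. Beta-lactamase reporter read by FRET substrate fluorescence after 2 hours at room temperature.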

The nature of assay [4]: qHTS assay to identify small molecule agonists of the androgen receptor (AR) signaling pathway in the presence of an antagonist - cell viability counter screen (AID 1259379; active means well fitted curve in the direction sought with a large enough effect in the repeat runs; an effect the other way counts as inactive or inconclusive;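 further: MDA-kb2 human breast cancer cells carrying an MMTV luciferase reporter; series mostly up to about 92 µM; nearly all actives have a fitted effect of over 25% in size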). The gist of the method: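 Seed MDA-kb2 at 3,000 cells/well; incubate 5 hr, 37C, 0% CO2. Add nilutamide to 3.0uM final, then pin compounds at 15 concentrations. Incubate 16 hr. Add CellTiter-Fluor at 15 hr, read fluorescence after 1 hr.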

Assay [5] in a line: qHTS assay to identify small molecule antagonists of the estrogen receptor beta (ER-beta) signaling pathway - cell viability counter screen (AID 1259382; active means well fitted curve in the direction sought with a large enough effect in the repeat runs; an effect the other way counts as inactive or inconclusive; further: series mostly up to about 92 µM; nearly all actives have a fitted effect of over 55% in size). A digest of the protocol:
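In this multiplexed counter screen, cells were seeded at 2,000 per well in medium with 2% charcoal-stripped FBS and incubated 6 hr before compound and 1nM final E2 were added. Sixteen hours later, ATP-based luminescence reported viability.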

The nature of assay [6]: qHTS assay to identify small molecule agonists or antagonists of the thyroid stimulating hormone receptor (TSHR) signaling pathway - wild type cell line counter screen (AID 1259384). A digest of the protocol:
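Wild-type Hek293 cells, 800/well, 18 h at 37C, then compound with Ro20-1724 for 30 min RT. cAMP by HTRF (cAMP-d2/anti-cAMP cryptate), 1 h RT, fluorescence read. 15 concentrations, triplicates.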

Assay [7] addresses Thyrotropin receptor (Homo sapiens) (UniProt P16473). Nature of the assay: qHTS assay to identify small molecule antagonists of the thyroid stimulating hormone receptor (TSHR) signaling pathway (AID 1259385). Further: nearly all actives have a fitted effect of over 20% in size. The gist of the method: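 TSHR-HEK293 cells (800/well) plated 18 h, then compounds with Ro20-1724 and TSH at 1.5 ng/mL final, 30 min at room temperature. cAMP quantified by HTRF (cAMP-d2/anti-cAMP-cryptate, 1 h); 15 concentrations in triplicate.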

Assay [8] in a line: qHTS assay to identify small molecule agonists of the estrogen receptor alpha (ER-alpha) signaling pathway in the presence of an antagonist - cell viability counter screen (AID 1259386; active means well fitted curve in the direction sought with a large enough effect in the repeat runs; an effect the other way counts as inactive or inconclusive;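 further: series mostly up to about 92 µM; cells exposed to compounds for 22 h at 37 °C before the viability read; nearly all actives have a fitted effect of over 30% in size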). The gist of the method: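 Viability counter screen using VM7Luc4E2 (full-length ER-alpha, four ERE-luciferase). The cells were treated with compounds alongside ICI-182,780 10.0nM for 22hr, and live-cell protease fluorescence was quantified with CellTiter-Fluor.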

In assay [9] the target is Progesterone receptor (Homo sapiens) (UniProt P06401). The experiment in a line: qHTS assay to identify small molecule agonists of the progesterone receptor (PR) signaling pathway (AID 1346784). Further: nearly all actives have a fitted effect of over 30% in size. Further: potency means the concentration at half of the fitted maximal effect. A digest of the protocol:
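Agonist qHTS: compounds pinned onto 3,000 PR-UAS-bla HEK 293T cells per well in charcoal-stripped serum medium, 16hr at 37C, then beta-lactamase activity measured by LiveBLAzer FRET fluorescence after 2 hours at room temperature.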

The target is the same in assay [10]. Nature of the assay: qHTS assay to identify small molecule antagonists of the progesterone receptor (PR) signaling pathway (AID 1346795; active means well fitted inhibition curve with a large enough effect in the signal ratio in the repeat runs, not every such curve was filed as active; the % refers to the signal ratio; further: potency means the concentration at half of the fitted maximal effect). The gist of the method:
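Antagonist mode with agonist R5020 at 1 nM final and 16 hr incubation at 37C. Reporter was beta-lactamase driven by UAS in HEK293T (PR-UAS-bla), 2% charcoal-stripped serum; signal from LiveBLAzer FRET substrate, 2 hr at room temperature.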

A short description of assay [11]: qHTS assay to identify small molecule antagonists of the TGF-beta/Smad signaling pathway - cell viability counter screen (AID 1346824; active means well fitted curve in the direction sought with a large enough effect in the repeat runs; an effect the other way counts as inactive or inconclusive; further: nearly all actives have a fitted effect of over 50% in size). A digest of the protocol: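 SBE-bla HEK 293T cells, incubated overnight, then compound plus 0.25 ng/mL TGF-beta1 (stock added) for 5 hr at 37 C. Viability was read in the same wells by CellTiter-Glo luminescence after 30 min at room temperature.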

Assay [12] in a line: qHTS assay to identify small molecule agonists of the TGF-beta/Smad signaling pathway - cell viability counter screen (AID 1346829; active means well fitted curve in the direction sought with a large enough effect in the repeat runs; an effect the other way counts as inactive or inconclusive; further: top concentration of the series differs between compounds; nearly all actives have a fitted effect of over 45% in size). A digest of the protocol:
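In parallel with the Smad reporter read, viability of HEK 293T cells stably carrying SBE-bla is quantified by ATP luminescence following 5 hr compound treatment.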

Assay [13] in a line: qHTS assay to identify small molecule agonists of the TGF-beta/Smad signaling pathway (AID 1346859; active means well fitted activation curve with a large enough effect in the signal ratio in the repeat runs, not every such curve was filed as active; the % refers to the signal ratio; further: series mostly up to about 77 µM). The gist of the method: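 Fluorescence (ex 405 nm; em 460 and 530 nm) was read 2 h after LiveBLAzer FRET substrate at RT. The preceding compound treatment of overnight-plated SBE-bla HEK293T cells lasted 5 h at 37 C.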
Assay [14] is described as follows: qHTS assay to identify small molecule agonists of the estrogen receptor beta (ER-beta) signaling pathway - cell viability counter screen (AID 1259380; active means well fitted curve in the direction sought with a large enough effect in the repeat runs; an effect the other way counts as inactive or inconclusive; further: nearly all actives have a fitted effect of over 30% in size; further: potency means the concentration at half of the fitted maximal effect). A digest of the protocol:
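CellTiter-Glo read, 30 min RT, same wells as bla assay; cells ER-beta-UAS-bla HEK293T; 16 hr compound, 37C; medium 2% charcoal-stripped FBS.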

Assay [15] concerns the target Androgen receptor (Homo sapiens) (UniProt P10275). Nature of the assay: qHTS assay to identify small molecule agonists of the androgen receptor (AR) signaling pathway in the presence of an antagonist (AID 1259381). Further: nearly all actives have a fitted effect of over 15% in size. Further: potency means the concentration at half of the fitted maximal effect. The gist of the method: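 Test compounds at 15 concentrations were incubated for 16hr with MDA-kb2 reporter cells in presence of 3.0uM nilutamide (final). Signal: ONE-Glo luciferase luminescence.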

In assay [16] the target is Estrogen receptor (Homo sapiens) (UniProt P03372). Nature of the assay: qHTS assay to identify small molecule agonists of the estrogen receptor alpha (ER-alpha) signaling pathway in the presence of an antagonist (AID 1259383). Further: top concentration of the series differs between compounds; nearly all actives have a fitted effect of over 15% in size. The gist of the method: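 Stably transfected VM7Luc4E2 reporter cells, kept 5 days in charcoal-stripped serum, received ICI-182,780 at 10.0nM final before compound addition. Following 22hr incubation at 37C and 5% CO2, luciferase signal was read by luminescence.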

Assay [17] in a line: qHTS assay to identify small molecule agonists of the progesterone receptor (PR) signaling pathway - cell viability counter screen (AID 1346799). Further: nearly all actives have a fitted effect of over 45% in size. The gist of the method:
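Cytotoxicity measured by CellTiter-Glo luminescence (30 min, RT) in the same wells as the PR beta-lactamase agonist read. Those HEK293T cells had 16 h compound treatment at 37 C in 2% charcoal-stripped FBS medium.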

In assay [18] the target is Thyrotropin-releasing hormone receptor (Homo sapiens) (UniProt P34981). Nature of the assay: qHTS assay to identify small molecule antagonists of the thyrotropin-releasing hormone receptor (TRHR) signaling pathway (AID 1346877; active means well fitted inhibition curve with a large enough effect in the repeat runs, not every such curve was filed as active; further: series mostly up to about 51 µM). A digest of the protocol: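 Following an 18 h incubation at 37 °C and a 2 h calcium dye load, TRHR-HEK293 cells were exposed to compound (5 min, room temperature) and challenged with TRH, 1 nM final.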

For assay [19] the target is unchanged. Nature of the assay: qHTS assay to identify small molecule agonists of the thyrotropin-releasing hormone receptor (TRHR) signaling pathway (AID 1346891). Further: series mostly up to about 58 µM. A digest of the protocol:
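Agonist-mode intracellular calcium readout: kinetic fluorescence over 3 min at 1 s intervals after compound addition to TRHR-HEK293 cells (18 h seeded, 2 h dye-loaded at 37 C). Fifteen concentrations, triplicates.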

A short description of assay [20]: qHTS assay to identify small molecule antagonists of the progesterone receptor (PR) signaling pathway - cell viability counter screen (AID 1346798; active means well fitted curve in the direction sought with a large enough effect in the repeat runs; an effect the other way counts as inactive or inconclusive; further: series mostly up to about 92 µM; nearly all actives have a fitted effect of over 50% in size). A digest of the protocol:
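Cytotoxicity read as CellTiter-Glo luminescence (30 min, room temperature) in the same wells as the beta-lactamase readout. HEK293T PR-UAS-bla cells in charcoal-stripped 2% FBS received compound and R5020, then 16 h at 37C, 5% CO2.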

Values without a mark were called inactive. Inconclusive results are not listed. Activity calls are given as the source filed them. Unless noted, the call rests on the fitted dose curve.

Progesterone receptor (Homo sapiens), sequence (P06401 whole entry, looked up): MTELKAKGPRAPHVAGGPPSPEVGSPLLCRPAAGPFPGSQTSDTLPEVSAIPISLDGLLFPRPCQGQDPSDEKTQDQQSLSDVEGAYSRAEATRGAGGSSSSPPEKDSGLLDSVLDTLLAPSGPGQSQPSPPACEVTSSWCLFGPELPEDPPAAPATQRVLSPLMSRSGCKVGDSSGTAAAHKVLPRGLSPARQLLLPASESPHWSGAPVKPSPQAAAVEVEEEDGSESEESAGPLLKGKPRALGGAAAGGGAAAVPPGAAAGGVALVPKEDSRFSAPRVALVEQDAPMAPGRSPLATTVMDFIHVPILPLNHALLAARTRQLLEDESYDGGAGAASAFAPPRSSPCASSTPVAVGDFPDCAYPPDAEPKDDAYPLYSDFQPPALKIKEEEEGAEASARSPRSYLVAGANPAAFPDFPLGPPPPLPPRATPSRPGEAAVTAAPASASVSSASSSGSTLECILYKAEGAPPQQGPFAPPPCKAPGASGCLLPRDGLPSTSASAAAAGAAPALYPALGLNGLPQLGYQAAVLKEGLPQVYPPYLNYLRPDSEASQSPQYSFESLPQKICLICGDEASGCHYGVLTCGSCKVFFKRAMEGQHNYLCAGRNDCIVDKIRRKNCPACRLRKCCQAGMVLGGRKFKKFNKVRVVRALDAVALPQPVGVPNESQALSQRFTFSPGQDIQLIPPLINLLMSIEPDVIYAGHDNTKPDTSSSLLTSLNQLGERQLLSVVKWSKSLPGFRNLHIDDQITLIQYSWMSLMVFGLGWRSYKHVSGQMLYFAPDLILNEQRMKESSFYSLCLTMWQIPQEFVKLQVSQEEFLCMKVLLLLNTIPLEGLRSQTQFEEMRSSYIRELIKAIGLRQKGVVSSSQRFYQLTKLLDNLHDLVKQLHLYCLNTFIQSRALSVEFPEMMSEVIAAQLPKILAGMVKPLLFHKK
Thyrotropin-releasing hormone receptor (Homo sapiens), sequence (P34981 whole entry, looked up): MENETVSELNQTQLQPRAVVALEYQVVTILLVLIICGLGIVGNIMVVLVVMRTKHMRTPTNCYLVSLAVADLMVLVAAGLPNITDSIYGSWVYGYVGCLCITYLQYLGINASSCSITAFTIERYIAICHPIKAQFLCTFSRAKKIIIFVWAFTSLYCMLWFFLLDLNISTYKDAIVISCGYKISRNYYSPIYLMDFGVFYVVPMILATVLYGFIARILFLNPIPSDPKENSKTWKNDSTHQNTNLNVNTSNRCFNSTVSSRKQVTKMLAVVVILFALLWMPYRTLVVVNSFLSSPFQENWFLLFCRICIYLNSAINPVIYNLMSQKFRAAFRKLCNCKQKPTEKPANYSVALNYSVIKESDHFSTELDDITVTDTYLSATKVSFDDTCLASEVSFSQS
Thyrotropin receptor (Homo sapiens), sequence (P16473 whole entry, looked up): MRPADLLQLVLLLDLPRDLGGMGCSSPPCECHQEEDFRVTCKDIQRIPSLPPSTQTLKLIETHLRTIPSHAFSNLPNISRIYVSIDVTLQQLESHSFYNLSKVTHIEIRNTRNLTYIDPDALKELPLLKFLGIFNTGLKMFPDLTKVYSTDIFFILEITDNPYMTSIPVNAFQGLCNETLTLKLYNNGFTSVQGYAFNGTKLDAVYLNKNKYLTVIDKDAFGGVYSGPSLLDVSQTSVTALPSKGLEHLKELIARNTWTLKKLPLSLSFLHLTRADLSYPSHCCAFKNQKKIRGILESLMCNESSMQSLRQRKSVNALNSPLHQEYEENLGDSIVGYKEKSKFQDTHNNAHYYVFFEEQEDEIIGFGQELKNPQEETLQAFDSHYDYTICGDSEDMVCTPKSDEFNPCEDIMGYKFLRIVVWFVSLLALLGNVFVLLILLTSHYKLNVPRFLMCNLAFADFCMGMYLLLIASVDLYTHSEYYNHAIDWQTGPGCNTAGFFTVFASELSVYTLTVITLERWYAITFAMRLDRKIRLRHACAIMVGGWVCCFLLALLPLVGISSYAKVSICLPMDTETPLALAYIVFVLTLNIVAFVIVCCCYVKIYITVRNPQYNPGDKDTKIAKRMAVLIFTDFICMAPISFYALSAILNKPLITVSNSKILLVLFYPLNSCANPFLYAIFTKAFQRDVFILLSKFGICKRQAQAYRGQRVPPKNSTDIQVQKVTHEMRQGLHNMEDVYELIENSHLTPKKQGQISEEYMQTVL
Estrogen receptor beta (Homo sapiens), sequence (Q92731 whole entry, looked up): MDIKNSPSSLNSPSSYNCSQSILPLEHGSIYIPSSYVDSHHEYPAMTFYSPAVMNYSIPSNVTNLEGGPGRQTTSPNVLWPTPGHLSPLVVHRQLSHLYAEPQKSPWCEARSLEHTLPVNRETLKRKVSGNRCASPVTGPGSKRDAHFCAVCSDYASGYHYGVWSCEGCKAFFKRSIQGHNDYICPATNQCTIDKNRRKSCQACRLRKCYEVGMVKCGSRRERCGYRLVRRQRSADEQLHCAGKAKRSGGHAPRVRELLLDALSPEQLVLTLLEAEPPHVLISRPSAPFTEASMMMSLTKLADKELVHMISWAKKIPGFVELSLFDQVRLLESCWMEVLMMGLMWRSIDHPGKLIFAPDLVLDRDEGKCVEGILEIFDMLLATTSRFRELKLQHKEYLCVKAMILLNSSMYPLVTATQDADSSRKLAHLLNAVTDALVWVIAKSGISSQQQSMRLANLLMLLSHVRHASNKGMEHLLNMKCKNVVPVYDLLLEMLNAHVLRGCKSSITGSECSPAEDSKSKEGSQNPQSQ
Androgen receptor (Homo sapiens), sequence (P10275 whole entry, looked up): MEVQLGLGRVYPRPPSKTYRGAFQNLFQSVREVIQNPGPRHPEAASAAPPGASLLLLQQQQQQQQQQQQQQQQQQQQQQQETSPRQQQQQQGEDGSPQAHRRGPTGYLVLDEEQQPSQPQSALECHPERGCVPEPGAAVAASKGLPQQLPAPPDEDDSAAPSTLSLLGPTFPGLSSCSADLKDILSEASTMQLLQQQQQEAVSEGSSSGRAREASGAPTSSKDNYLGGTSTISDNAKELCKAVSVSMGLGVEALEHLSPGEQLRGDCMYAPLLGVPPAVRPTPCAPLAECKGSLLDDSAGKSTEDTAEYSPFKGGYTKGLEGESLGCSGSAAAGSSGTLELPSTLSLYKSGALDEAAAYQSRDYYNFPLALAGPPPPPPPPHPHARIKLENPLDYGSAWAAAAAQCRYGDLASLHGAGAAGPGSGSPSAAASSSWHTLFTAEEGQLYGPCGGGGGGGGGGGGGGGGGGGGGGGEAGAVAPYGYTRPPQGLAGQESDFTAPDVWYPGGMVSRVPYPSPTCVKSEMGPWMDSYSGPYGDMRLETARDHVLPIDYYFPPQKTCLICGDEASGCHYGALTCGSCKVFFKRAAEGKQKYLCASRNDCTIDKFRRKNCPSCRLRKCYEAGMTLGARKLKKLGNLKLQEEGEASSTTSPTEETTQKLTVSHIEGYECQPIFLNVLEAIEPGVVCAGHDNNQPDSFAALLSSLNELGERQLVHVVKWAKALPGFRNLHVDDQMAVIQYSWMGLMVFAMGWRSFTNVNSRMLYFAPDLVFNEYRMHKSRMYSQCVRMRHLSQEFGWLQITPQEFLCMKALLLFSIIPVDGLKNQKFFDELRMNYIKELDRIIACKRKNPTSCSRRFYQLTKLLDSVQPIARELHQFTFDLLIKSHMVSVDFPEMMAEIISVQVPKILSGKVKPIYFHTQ
Estrogen receptor (Homo sapiens), sequence (P03372 whole entry, looked up): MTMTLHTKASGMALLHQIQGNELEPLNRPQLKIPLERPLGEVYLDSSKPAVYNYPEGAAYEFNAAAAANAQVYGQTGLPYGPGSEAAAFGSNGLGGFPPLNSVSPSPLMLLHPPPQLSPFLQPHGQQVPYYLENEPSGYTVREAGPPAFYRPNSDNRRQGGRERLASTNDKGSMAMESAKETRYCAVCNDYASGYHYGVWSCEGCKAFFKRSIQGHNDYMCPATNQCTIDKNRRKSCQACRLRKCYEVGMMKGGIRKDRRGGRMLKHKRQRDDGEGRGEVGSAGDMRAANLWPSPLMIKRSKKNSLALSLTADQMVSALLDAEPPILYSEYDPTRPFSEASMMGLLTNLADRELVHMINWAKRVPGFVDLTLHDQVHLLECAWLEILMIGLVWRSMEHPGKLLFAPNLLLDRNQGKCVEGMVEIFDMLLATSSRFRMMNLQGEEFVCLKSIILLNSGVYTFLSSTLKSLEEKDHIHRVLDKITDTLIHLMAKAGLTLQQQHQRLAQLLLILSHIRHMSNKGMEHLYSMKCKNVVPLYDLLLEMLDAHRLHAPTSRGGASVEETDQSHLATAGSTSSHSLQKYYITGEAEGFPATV

Regarding `CCCCCCCCCCCCCCCCOP(=O)([O-])OCC[N+](C)(C)C`, the Potency entry in [1], in assay [3], in [4], in assay [7], in [8] and in assay [9] was “inactive” in each case. The Potency result in [10] is “inactive”. Further, the call in assay [2], in assay [5], in [6], in assay [11], in [12] and in [13] was inactive.
For the compound `O=C1CCN(c2ccccc2)N1`, the Potency entry in assay [1], in assay [4], in assay [16], in assay [7], in assay [8] and in assay [10] was “inactive” each time. In addition, the Potency result in [17] and in assay [19] was “inactive” throughout. Also, the result in assay [2], in assay [6], in assay [11], in assay [12], in assay [13] and in assay [18] was inactive. The Potency in assay [14] was 21.8 µM (active); in assay [15] it was 30.7 µM (active).
Turning to `COC(C)CCO` (stereo not drawn), the Potency entry in assay [1], in assay [4], in [14], in assay [15], in assay [7] and in [8] was “inactive” each time. Moreover, the Potency result in assay [9], in assay [10], in assay [20], in [17] and in assay [19] was “inactive” throughout. Besides, the result in assay [5], in assay [6], in assay [11], in [12], in [13] and in [18] was inactive.
For `CCOC(=O)CS`, the Potency in assay [1] is 19.9 µM (active); in assay [14], 70.5 µM (active); in [9], 3.15 µM (active). Besides, the outcome in assay [2], in assay [6], in assay [11], in assay [12], in assay [13] and in assay [18] was inactive. The Potency result in [4], in assay [7], in assay [8], in [10], in [17] and in assay [19] was “inactive” throughout.
In the case of `Cc1ccc([N+](=O)[O-])c(N)c1`, the figures for the Potency in assay [1] and in [10] were 18.9 µM (active) and 59.6 µM (active), respectively. Moreover, the result in [2], in assay [5], in [6], in assay [11], in [12] and in assay [13] was inactive. Besides, the compound was called inactive in assay [18]. The Potency entry in assay [3], in [7], in assay [8], in assay [9], in assay [17] and in assay [19] was “inactive” throughout.
Consider `OCCN1CCN(CCO)CC1`, for which the Potency result in assay [1], in assay [3], in [4], in [14], in assay [7] and in assay [8] was “inactive” throughout. The Potency result in [9], in assay [10], in assay [20], in assay [17] and in assay [19] was “inactive” throughout. Besides, the call in assay [5], in [6], in assay [12], in [13] and in assay [18] was inactive.
As to `C=C(C)C(=O)OCCOP(=O)(O)O`, the Potency entry in assay [1], in assay [3], in [4], in assay [14], in assay [16] and in assay [7] was “inactive” each time. Besides, the Potency result in assay [8], in assay [10], in assay [17] and in assay [19] was “inactive” throughout. Besides, the call in [5], in [6], in [11], in assay [12], in assay [13] and in [18] was inactive.

The values above are taken from PubChem BioAssay (Tox21).
